# For some assays here: Measured potencies and affinities stand elsewhere.
# Key:
# Parameters in all cases: scale not given: direction of the effect not stated beside the values
# [1] = biological target: Protein translocase subunit SecA (Escherichia coli (strain K12)) (UniProt P10408); assay: Assay to Identify E. coli SecA ATPase Inhibitors; format: functional; details: 30 µM
# [2] = biological target: T1, Ubiquitin-activating enzyme e1, putative (Leishmania donovani (strain BPK282A1)) (UniProt E9BSI1); assay: Leishmania donovani Ubiquitin Activating Enzyme (LdE1); format: functional; details: 30 µM
# T1 sequence (whole entry): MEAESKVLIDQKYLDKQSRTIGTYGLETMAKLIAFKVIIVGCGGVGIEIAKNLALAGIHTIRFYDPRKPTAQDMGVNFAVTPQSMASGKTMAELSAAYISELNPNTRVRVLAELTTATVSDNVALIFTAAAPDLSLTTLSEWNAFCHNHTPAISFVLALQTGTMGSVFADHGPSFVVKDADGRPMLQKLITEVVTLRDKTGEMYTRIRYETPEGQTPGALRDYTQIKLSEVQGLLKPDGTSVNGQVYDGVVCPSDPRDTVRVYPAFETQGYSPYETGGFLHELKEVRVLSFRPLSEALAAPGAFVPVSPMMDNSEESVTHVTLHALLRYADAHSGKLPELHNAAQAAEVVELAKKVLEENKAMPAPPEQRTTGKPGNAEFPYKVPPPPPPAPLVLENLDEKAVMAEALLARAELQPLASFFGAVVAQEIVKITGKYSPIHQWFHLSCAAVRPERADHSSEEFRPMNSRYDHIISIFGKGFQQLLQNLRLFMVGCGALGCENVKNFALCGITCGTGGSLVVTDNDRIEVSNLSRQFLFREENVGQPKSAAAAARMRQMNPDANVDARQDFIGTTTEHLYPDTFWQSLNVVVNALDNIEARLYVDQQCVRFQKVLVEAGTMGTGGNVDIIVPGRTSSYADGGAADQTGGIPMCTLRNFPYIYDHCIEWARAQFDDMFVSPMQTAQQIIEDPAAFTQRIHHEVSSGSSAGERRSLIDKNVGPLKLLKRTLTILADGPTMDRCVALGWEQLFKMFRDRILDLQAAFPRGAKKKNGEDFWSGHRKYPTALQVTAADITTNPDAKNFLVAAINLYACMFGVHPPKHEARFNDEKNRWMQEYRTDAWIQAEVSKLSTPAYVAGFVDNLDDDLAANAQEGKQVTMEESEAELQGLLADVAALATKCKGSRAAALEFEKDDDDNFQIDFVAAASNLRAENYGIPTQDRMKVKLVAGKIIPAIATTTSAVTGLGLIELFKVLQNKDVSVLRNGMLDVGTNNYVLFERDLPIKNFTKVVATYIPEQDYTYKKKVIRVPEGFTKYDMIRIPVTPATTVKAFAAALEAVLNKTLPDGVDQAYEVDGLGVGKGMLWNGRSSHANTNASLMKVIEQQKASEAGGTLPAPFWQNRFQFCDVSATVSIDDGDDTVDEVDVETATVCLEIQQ
# [3] = biological target: AMP-activated protein kinase, AMPK (Homo sapiens) (UniProt P54646+O43741+P54619+Q9UGJ0+Q9Y478+Q13131+Q9UGI9); assay: AMP-dependent Kinase enzyme assay. An in vitro enzyme assay that detects ADP turnover that is directly proportional to AMPK activity. This uses naive AMPK that is activated during the assay with MK-8722; format: functional; details: 30 µM
# [4] = biological target: Sialic acid-binding Ig-like lectin 9 (Homo sapiens) (UniProt Q9Y336); assay: Hs-Siglec9 ALPHAscreen SOP 20170721; details: 10 µM
# Trypanosoma cruzi = assay: Trypanosoma cruzi phosphomannomutase and mannose-1-phosphate guanylyltransferase assay; format: functional; details: 10 µM
# [5] = biological target: T2, Arginase-2, mitochondrial (Homo sapiens) (UniProt P78540); assay: in vitro enzyme assay to detect the production of urea directly proportional to the activity of Arginase II; format: functional; details: 33.3 µM; further: in the data most compounds retested in dose-response had high values
# T2 sequence (whole entry): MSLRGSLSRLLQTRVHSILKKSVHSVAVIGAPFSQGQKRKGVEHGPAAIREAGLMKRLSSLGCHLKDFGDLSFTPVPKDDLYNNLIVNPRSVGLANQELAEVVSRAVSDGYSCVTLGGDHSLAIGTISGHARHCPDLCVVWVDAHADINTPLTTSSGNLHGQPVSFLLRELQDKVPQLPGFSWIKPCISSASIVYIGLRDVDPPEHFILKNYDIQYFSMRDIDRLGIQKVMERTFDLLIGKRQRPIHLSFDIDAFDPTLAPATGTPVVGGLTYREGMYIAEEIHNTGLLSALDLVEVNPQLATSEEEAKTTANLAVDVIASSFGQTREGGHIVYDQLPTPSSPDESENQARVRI
# [6] = biological target: T3, Proteasome subunit beta (Trypanosoma cruzi) (UniProt O96673); assay: Trypanosoma cruzi proteasome chymotrypsin-like activity (TcProtChymo) assay.; further: in the data most compounds retested in dose-response had high values; format: functional; details: 9.37 µM
# T3 sequence (whole entry): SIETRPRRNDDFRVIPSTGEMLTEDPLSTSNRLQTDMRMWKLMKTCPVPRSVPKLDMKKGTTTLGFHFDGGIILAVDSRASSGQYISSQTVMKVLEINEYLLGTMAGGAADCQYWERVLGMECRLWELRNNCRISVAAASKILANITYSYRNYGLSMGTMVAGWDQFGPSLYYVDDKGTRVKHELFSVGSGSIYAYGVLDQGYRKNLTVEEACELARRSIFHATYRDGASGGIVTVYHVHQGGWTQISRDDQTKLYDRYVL
# Homo sapiens = species on record: Homo sapiens; assay: To identify inhibition of the IFN signalling (Jak-Stat) pathway via expression of an eGFP reporter gene under the control of an IFN-stimulated response element (ISRE) containing MxA promoter.; format: functional; details: 30 µM
# [7] = biological target: T4, Tyrosyl-tRNA synthetase, putative (Trypanosoma cruzi (strain CL Brener)) (UniProt Q4DSP6); assay: Trypanosoma cruzi tyrosyl tRNA synthetase (TcYRS) _High Tyrosine SOP; format: functional; details: 30 µM; further: in the data most compounds retested in dose-response had high values
# T4 sequence (whole entry): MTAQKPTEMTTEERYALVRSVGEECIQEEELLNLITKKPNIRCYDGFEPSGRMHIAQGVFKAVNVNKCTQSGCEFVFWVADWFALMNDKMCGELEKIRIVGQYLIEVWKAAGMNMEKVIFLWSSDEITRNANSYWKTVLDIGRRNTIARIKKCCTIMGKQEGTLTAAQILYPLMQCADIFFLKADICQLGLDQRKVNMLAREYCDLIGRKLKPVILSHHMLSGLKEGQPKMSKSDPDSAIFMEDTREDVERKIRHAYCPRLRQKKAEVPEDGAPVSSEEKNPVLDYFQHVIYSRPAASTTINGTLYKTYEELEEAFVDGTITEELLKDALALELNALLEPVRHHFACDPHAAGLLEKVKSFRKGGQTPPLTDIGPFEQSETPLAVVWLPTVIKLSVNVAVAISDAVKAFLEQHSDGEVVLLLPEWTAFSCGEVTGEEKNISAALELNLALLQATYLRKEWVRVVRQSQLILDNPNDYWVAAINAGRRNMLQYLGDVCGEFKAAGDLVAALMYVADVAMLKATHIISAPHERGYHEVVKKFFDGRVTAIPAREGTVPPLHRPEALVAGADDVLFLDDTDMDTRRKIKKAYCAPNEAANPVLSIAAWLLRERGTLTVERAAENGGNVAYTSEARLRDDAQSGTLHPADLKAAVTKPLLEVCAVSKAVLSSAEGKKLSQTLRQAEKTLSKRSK
# [8] = biological target: T4, Tyrosyl-tRNA synthetase, putative (Trypanosoma cruzi (strain CL Brener)); assay: Trypanosoma cruzi tyrosyl tRNA synthetase (TcYRS) SOP; format: functional; details: 30 µM
# [9] = biological target: Chromo domain-containing protein 1 (Saccharomyces cerevisiae (strain ATCC 204508 / S288c) (Baker's yeast)) (UniProt P32657); assay: ScCHD-1 Enzyme Inhibition Assay; format: functional; details: 30 µM; further: in the data most compounds retested in dose-response had high values
# Chromo domain-containing protein 1 (Saccharomyces cerevisiae (strain ATCC 204508 / S288c) (Baker's yeast)), sequence (P32657 whole entry, the tested form may be a part): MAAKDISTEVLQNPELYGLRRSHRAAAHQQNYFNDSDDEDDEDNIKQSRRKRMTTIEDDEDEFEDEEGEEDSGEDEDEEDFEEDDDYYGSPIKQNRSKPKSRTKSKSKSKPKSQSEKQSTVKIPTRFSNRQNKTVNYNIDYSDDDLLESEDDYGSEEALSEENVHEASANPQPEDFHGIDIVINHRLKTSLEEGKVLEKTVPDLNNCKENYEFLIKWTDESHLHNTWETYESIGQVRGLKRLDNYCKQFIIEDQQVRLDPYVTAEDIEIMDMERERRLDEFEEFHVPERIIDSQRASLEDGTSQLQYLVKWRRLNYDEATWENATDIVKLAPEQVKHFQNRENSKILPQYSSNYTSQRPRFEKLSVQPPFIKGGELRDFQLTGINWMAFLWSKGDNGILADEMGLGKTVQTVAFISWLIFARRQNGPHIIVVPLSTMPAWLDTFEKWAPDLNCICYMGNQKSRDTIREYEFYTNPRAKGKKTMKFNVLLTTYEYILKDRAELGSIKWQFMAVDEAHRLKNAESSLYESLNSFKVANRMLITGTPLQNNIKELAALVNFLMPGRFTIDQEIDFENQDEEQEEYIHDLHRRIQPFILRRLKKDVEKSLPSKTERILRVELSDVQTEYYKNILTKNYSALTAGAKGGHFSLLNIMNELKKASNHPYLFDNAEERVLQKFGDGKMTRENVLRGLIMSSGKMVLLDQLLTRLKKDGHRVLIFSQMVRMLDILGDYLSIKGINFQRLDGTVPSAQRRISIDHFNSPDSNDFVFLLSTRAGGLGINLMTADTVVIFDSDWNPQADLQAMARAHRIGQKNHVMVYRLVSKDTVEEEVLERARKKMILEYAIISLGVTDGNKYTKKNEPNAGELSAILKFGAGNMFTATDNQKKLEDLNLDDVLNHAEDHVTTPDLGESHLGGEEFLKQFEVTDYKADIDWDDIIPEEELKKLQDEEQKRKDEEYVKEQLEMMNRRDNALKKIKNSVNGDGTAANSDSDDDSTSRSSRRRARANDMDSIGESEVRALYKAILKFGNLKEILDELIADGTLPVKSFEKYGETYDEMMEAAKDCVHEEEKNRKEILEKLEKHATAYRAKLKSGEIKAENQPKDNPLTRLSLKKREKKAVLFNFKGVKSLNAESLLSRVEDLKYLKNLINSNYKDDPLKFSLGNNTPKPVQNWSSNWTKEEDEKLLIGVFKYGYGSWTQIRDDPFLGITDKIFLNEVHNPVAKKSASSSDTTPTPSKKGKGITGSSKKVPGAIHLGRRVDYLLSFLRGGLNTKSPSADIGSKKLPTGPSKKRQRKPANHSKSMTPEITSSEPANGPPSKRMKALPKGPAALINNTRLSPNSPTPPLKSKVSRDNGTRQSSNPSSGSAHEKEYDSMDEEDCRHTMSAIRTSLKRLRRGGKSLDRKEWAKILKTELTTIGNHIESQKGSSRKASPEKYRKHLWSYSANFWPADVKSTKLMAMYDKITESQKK
# Sialic acid-binding Ig-like lectin 9 (Homo sapiens), sequence (Q9Y336 whole entry): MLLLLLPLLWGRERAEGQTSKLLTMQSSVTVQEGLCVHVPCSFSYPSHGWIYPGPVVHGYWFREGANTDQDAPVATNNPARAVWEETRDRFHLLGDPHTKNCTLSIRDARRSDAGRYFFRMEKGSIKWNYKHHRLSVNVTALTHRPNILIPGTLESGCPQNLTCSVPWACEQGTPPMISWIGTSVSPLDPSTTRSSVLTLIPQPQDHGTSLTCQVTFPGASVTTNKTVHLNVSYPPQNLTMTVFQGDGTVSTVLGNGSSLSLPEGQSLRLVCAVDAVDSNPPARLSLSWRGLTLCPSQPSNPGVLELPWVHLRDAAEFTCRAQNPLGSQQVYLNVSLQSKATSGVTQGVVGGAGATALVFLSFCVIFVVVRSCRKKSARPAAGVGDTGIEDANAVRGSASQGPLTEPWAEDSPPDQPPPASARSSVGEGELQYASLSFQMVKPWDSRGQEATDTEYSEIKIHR
# Protein translocase subunit SecA (Escherichia coli (strain K12)), sequence (P10408 whole entry): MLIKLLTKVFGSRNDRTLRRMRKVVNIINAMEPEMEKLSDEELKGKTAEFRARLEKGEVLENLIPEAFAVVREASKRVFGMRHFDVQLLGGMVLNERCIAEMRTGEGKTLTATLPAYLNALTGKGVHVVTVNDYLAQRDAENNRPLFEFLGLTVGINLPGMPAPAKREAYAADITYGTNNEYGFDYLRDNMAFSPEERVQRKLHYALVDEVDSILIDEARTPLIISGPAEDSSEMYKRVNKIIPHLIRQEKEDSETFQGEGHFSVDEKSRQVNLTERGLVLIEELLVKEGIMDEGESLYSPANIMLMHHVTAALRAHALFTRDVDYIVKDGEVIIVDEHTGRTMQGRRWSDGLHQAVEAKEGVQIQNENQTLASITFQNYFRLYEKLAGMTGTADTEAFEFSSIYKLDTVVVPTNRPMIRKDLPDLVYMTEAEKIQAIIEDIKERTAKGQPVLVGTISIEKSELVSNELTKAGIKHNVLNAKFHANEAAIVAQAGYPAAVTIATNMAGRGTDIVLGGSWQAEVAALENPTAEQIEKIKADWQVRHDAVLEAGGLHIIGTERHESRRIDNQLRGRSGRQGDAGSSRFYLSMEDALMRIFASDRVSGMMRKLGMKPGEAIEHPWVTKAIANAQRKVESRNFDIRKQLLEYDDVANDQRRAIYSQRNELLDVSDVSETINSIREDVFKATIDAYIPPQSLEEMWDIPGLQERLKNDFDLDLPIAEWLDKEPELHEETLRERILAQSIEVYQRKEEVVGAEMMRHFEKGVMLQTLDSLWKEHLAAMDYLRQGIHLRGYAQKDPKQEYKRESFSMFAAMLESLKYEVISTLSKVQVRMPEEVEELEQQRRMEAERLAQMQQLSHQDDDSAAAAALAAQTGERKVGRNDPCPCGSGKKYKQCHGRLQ
Structure (SMILES),Percent Effect [1] [%],Percent Effect [2] [%],Percent Effect [3] [%],Percent Effect [4] [%],Percent Effect (Trypanosoma cruzi) [%],Percent Effect [5] [%],Percent Effect [6] [%],Percent Effect (Homo sapiens) [%],Percent Effect [7] [%],Percent Effect [8] [%],Percent Effect [9] [%]
Cc1cnn(CCNCCCOc2ccccc2)c1,1.02,-21.1,-5.54,5.86,3.27,1.08,6.85,-25,6.4,3.7,-0.782
CC(C)N(C)C(=O)C1=NOC2(CCN(C(=O)c3ccncc3)C2)C1 (stereo unspecified),-3.37,2.74,-0.462,-1.1,-1.79,-5.19,12.6,1.3,1.04,6.17,-0.614
CC(C)c1nc2c(n1C)CCN(CC(=O)Nc1nccs1)C2,-4.97,15.6,1.78,-4.17,-0.686,3.58,15.3,-3.14,9.52,21.2,-18
c1cnc(N2CCOCC3(CCCN(CC4CC4)C3)C2)cn1 (stereo unspecified),-1.84,5.33,1.73,4.28,-1.74,-52.5,6.84,-10.7,4.17,5,-4.17
O=C(NCc1ccco1)[C@H]1C[C@H]2OCC[C@H]2N(C(=O)c2ccco2)C1,-4.08,-2.67,12.4,1.43,-3.09,-50.4,12,-6.88,-3.12,-5,63.9
O=C(c1nn(-c2ccccc2F)cc1O)N1CCCC1,-5,-10.8,-2.23,3.15,-3.62,-0.185,-6.1,5.03,-6.93,-8.54,4.21
Cc1cccn2c(=O)cc(CN3CCCCC3Cn3cncn3)nc12 (stereo unspecified),-9.82,-2.7,-1.37,-1.48,-4.2,-1.74,9.53,-10.4,-1.07,-6.17,-6.48
CN1C[C@H]2CCN(C(=O)NC3CCCC3)CC[C@H]2S1(=O)=O,1.67,-4,10.5,-0.732,-5.7,29.4,4.62,-1.7,1.06,-2.56,-5.65
Cc1nn(C)c(C)c1C1CCCN1C(=O)CCc1cscn1 (stereo unspecified),-2.32,-5.26,-4.9,0.0636,0.467,0.36,6.18,-8.57,1.48,1.24,2.83
Cc1nsc(N2CCCN(c3nc(C4CC4)ns3)CC2)n1,-2.5,11,9.09,5.05,4.9,19.1,10.1,5.1,1.07,5,-4.56
CCc1cnc(N2CCC3(CC2)CN(c2cccnc2)C(=O)CO3)nc1,-5.43,0,2.98,-2.45,-3.03,-4.78,7.01,26.6,-4.32,-7.69,6.26
O=C(NCc1ccco1)[C@H]1C[C@H]2OCC[C@H]2N(C(=O)c2ccncc2)C1,-2.12,-2.67,11.1,21.8,0.193,-50,7.18,-21.2,3.12,2.5,-1.86
Cc1noc(C)c1CCC(=O)N1CCCN(Cc2cscn2)CC1,-1.71,13.2,-5.71,-4.5,-3.76,6.9,21.1,23,8.33,17.1,-10.5
CCCc1nc(CN2CCCC2Cn2cncn2)cs1 (stereo unspecified),-3.84,12.7,-5.8,9.38,3.87,-24.3,5.98,4.39,10.3,24.1,-3.42
CC(NC(=O)NCc1ccc(Cl)s1)c1ccccn1 (stereo unspecified),-1.22,11.4,6.06,1.35,-3.38,2.37,5.49,12.4,3.12,15.2,-12.8
CCOc1ccnc(N2CCN(C(=O)C(C)(C)C#N)CC2)n1,-5.28,15.8,-6.59,-2.59,-4.39,1.8,4.99,6.24,1.48,6.17,-2.03
